The whole screen tested about 5,500 compounds, of which about 2,000 (36%) were called active. Another 18% or so got no clear call; they are omitted. Rule as the data show it: active = normalized growth mostly below about 0.91 (no sharp cut-off); inconclusive = no clear call, values can overlap the other calls; inactive = mostly above about 0.92. The list shows a part of the results.
Assay: chemical genetic growth profiling, strain panel (AID 1159580);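 also: tested at 20 µM; growth read once vehicle control cultures reached saturation at 30 °C; 1 = growth at the plate median or of vehicle wells; lower values mean less growth of the strain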
Conditions: growth OD

Measured: normalized growth

Clc1ccc(COC(Cn2ccnc2)c2ccc(Cl)cc2Cl)cc1 (stereo unspecified)
active: S. cerevisiae deletion strains, locus YJR066W, strain TOR1, stronger effect = lower value 0.00125 | S. cerevisiae deletion strains, locus YJR075W, strain HOC1, stronger effect = lower value 0.0611 | S. cerevisiae deletion strains, locus YKL009W, strain mrt4, stronger effect = lower value 0.0921 | S. cerevisiae deletion strains, locus YKL068W, stronger effect = lower value 0.0732 | S. cerevisiae deletion strains, locus YKL085W, strain MDH1 (second series), stronger effect = lower value 0.0674 | S. cerevisiae deletion strains, locus YKL085W, strain MDH1, stronger effect = lower value 0.0674 | S. cerevisiae deletion strains, locus YKL160W, strain elf1, stronger effect = lower value 0.0682 | S. cerevisiae deletion strains, locus YKL190W, strain CNB1, stronger effect = lower value 0.0459 | S. cerevisiae deletion strains, locus YKR001C, strain vps1, stronger effect = lower value 0.0628 | S. cerevisiae deletion strains, locus YKR026C, strain gcn3, stronger effect = lower value 0.0617 | S. cerevisiae deletion strains, locus YKR091W, strain srl3, stronger effect = lower value 0.0578 | S. cerevisiae deletion strains, locus YLL001W, strain dnm1, stronger effect = lower value 0.0616 | S. cerevisiae deletion strains, locus YLL026W, stronger effect = lower value 0.0557 | S. cerevisiae deletion strains, locus YLL041C, strain sdh2, stronger effect = lower value 0.0556 | S. cerevisiae deletion strains, locus YLR027C, strain aat2, stronger effect = lower value 0.0535 | S. cerevisiae deletion strains, locus YLR039C, strain RIC1, stronger effect = lower value 0.0808 | S. cerevisiae deletion strains, locus YLR058C, strain SHM2, stronger effect = lower value 0.0475 | S. cerevisiae deletion strains, locus YLR102C, strain apc9, stronger effect = lower value 0.0627 | S. cerevisiae deletion strains, locus YLR113W, strain HOG1, stronger effect = lower value 0.128 | S. cerevisiae deletion strains, locus YLR221C, strain rsa3, stronger effect = lower value 0.0566 | S. cerevisiae deletion strains, locus YLR258W, strain gsy2, stronger effect = lower value 0.0569 | S. cerevisiae deletion strains, locus YLR262C, strain YPT6 (second series), stronger effect = lower value 0.0789 | S. cerevisiae deletion strains, locus YLR262C, strain YPT6, stronger effect = lower value 0.112 | S. cerevisiae deletion strains, locus YLR268W, strain sec22, stronger effect = lower value 0.0635 | S. cerevisiae deletion strains, locus YLR320W, strain mms22, stronger effect = lower value 0.139 | S. cerevisiae deletion strains, locus YLR330W, strain CHS5, stronger effect = lower value 0.0517 | S. cerevisiae deletion strains, locus YLR342W, strain FKS1 (second series), stronger effect = lower value 0.0624 | S. cerevisiae deletion strains, locus YLR342W, strain FKS1, stronger effect = lower value 0.0696 | S. cerevisiae deletion strains, locus YLR357W, strain rsc2, stronger effect = lower value 0.121 | S. cerevisiae deletion strains, locus YLR370C, strain arc18, stronger effect = lower value 0.0609 | S. cerevisiae deletion strains, locus YLR371W, strain rom2, stronger effect = lower value 0.0612 | S. cerevisiae deletion strains, locus YLR384C, strain iki3, stronger effect = lower value 0.0595 | S. cerevisiae deletion strains, locus YLR418C, strain cdc73, stronger effect = lower value 0.089 | S. cerevisiae deletion strains, locus YML016C, strain PPZ1, stronger effect = lower value 0.046 | S. cerevisiae deletion strains, locus YML032C, strain rad52, stronger effect = lower value 0.0629 | S. cerevisiae deletion strains, locus YML120C, strain ndi1, stronger effect = lower value 0.0559 | S. cerevisiae deletion strains, locus YML124C, strain tub3, stronger effect = lower value 0.06 | S. cerevisiae deletion strains, locus YMR058W, strain fet3, stronger effect = lower value 0.0614 | S. cerevisiae deletion strains, locus YMR078C, strain ctf18, stronger effect = lower value 0.0711 | S. cerevisiae deletion strains, locus YMR125W, strain sto1, stronger effect = lower value 0.0771 | S. cerevisiae deletion strains, locus YMR129W, stronger effect = lower value 0.0559 | S. cerevisiae deletion strains, locus YMR205C, strain PFK2, stronger effect = lower value 0.0917 | S. cerevisiae deletion strains, locus YMR223W, strain ubp8, stronger effect = lower value 0.0593 | S. cerevisiae deletion strains, locus YMR231W, strain pep5, stronger effect = lower value 0.125 | S. cerevisiae deletion strains, locus YMR263W, strain SAP30, stronger effect = lower value 0.055 | S. cerevisiae deletion strains, locus YMR307W, strain GAS1, stronger effect = lower value 0.123 | S. cerevisiae deletion strains, locus YNL067W, strain RPL9B, stronger effect = lower value 0.0483 | S. cerevisiae deletion strains, locus YNL071W, strain lat1, stronger effect = lower value 0.0586 | S. cerevisiae deletion strains, locus YNL128W, strain TEP1, stronger effect = lower value 0.0622 | S. cerevisiae deletion strains, locus YNL153C, strain GIM3, stronger effect = lower value 0.0497 | S. cerevisiae deletion strains, locus YNL183C, strain NPR1, stronger effect = lower value -0.00516 | S. cerevisiae deletion strains, locus YNL209W, strain ssb2, stronger effect = lower value 0.0633 | S. cerevisiae deletion strains, locus YNL233W, strain BNI4, stronger effect = lower value 0.0542 | S. cerevisiae deletion strains, locus YNL248C, strain rpa49, stronger effect = lower value 0.0786 | S. cerevisiae deletion strains, locus YNL250W, strain rad50, stronger effect = lower value 0.0799 | S. cerevisiae deletion strains, locus YNL271C, strain bni1, stronger effect = lower value 0.0793 | S. cerevisiae deletion strains, locus YNL298W, strain CLA4, stronger effect = lower value 0.0698 | S. cerevisiae deletion strains, locus YNL307C, strain MCK1, stronger effect = lower value 0.0676 | S. cerevisiae deletion strains, locus YNL322C, strain KRE1 (second series), stronger effect = lower value 0.067 | S. cerevisiae deletion strains, locus YNR049C, strain mso1, stronger effect = lower value 0.0571 | S. cerevisiae deletion strains, locus YNR052C, strain pop2, stronger effect = lower value 0.0609 | S. cerevisiae deletion strains, locus YOL006C, strain TOP1, stronger effect = lower value 0.104 | S. cerevisiae deletion strains, locus YOL012C, strain htz1 0.142 | S. cerevisiae deletion strains, locus YOL147C, strain pex11, stronger effect = lower value 0.0571 | S. cerevisiae deletion strains, locus YOR001W, strain rrp6, stronger effect = lower value 0.0678 | S. cerevisiae deletion strains, locus YOR061W, strain CKA2, stronger effect = lower value 0.0453 | S. cerevisiae deletion strains, locus YOR069W, strain VPS5, stronger effect = lower value 0.0468 | S. cerevisiae deletion strains, locus YOR070C, strain gyp1, stronger effect = lower value 0.0583 | S. cerevisiae deletion strains, locus YOR080W, strain dia2, stronger effect = lower value 0.0655 | S. cerevisiae deletion strains, locus YOR083W, strain WHI5, stronger effect = lower value 0.0646 | S. cerevisiae deletion strains, locus YOR106W, strain vam3, stronger effect = lower value 0.0717 | S. cerevisiae deletion strains, locus YOR136W, strain idh2, stronger effect = lower value 0.0693 | S. cerevisiae deletion strains, locus YOR144C, strain elg1, stronger effect = lower value 0.0562 | S. cerevisiae deletion strains, locus YOR184W, strain ser1, stronger effect = lower value 0.0649 | S. cerevisiae deletion strains, locus YOR231W, strain MKK1, stronger effect = lower value 0.119 | S. cerevisiae deletion strains, locus YOR265W, strain rbl2, stronger effect = lower value 0.0574 | S. cerevisiae deletion strains, locus YOR270C, strain vph1, stronger effect = lower value 0.104 | S. cerevisiae deletion strains, locus YOR290C, strain snf2, stronger effect = lower value 0.0649 | S. cerevisiae deletion strains, locus YOR316C, strain cot1, stronger effect = lower value 0.0595 | S. cerevisiae deletion strains, locus YPL051W, strain arl3, stronger effect = lower value 0.0626 | S. cerevisiae deletion strains, locus YPL078C, strain atp4, stronger effect = lower value 0.0787 | S. cerevisiae deletion strains, locus YPL106C, strain sse1, stronger effect = lower value 0.0958 | S. cerevisiae deletion strains, locus YPL240C, strain hsp82, stronger effect = lower value 0.0557 | S. cerevisiae deletion strains, locus YPL241C, strain CIN2, stronger effect = lower value 0.0472 | S. cerevisiae deletion strains, locus YPL256C, strain CLN2, stronger effect = lower value 0.127 | S. cerevisiae deletion strains, locus YPR119W, strain clb2, stronger effect = lower value 0.062 | S. cerevisiae deletion strains, locus YPR141C, strain kar3, stronger effect = lower value 0.0789 | S. cerevisiae deletion strains, locus YPR163C, strain tif3, stronger effect = lower value 0.0707 | S. cerevisiae deletion strains, locus YPR167C, strain met16, stronger effect = lower value 0.0615 | S. cerevisiae deletion strains, strain wtn01, stronger effect = lower value 0.0584 | S. cerevisiae strains, strain wild type, stronger effect = lower value 0.0556
